97 compounds from PubChem BioAssay AID2221 (Broad Institute, 2009) can be followed below.

Each structure is given as a SMILES string. Hit rate of the full screen: of about 290,000 compounds, about 2,200 (0.76%) were called active. Many of the other results were omitted from the sample, so actives are more common in it than they were. Values without a mark were called inactive. No stated cut-off is given here; in the data, active means inhibition above about 30%; inconclusive means no clear call, values can overlap the other calls; inactive means below that.

In this test the target is Protein RecA (Mycobacterium tuberculosis (strain ATCC 25618 / H37Rv)) (UniProt P9WHJ3). The test can be described thus: Mtb RecA intein splicing inhibitors, primary screen, biochemical, fluorescence, HTS (AID 2221).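 Further: 0% = vehicle wells and 100% = reference inhibitor control wells.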 As to conditions: cell-free RecA intein splicing, hits give high values, concentration not given here.
Protein RecA (Mycobacterium tuberculosis (strain ATCC 25618 / H37Rv)), sequence (P9WHJ3 whole entry, looked up): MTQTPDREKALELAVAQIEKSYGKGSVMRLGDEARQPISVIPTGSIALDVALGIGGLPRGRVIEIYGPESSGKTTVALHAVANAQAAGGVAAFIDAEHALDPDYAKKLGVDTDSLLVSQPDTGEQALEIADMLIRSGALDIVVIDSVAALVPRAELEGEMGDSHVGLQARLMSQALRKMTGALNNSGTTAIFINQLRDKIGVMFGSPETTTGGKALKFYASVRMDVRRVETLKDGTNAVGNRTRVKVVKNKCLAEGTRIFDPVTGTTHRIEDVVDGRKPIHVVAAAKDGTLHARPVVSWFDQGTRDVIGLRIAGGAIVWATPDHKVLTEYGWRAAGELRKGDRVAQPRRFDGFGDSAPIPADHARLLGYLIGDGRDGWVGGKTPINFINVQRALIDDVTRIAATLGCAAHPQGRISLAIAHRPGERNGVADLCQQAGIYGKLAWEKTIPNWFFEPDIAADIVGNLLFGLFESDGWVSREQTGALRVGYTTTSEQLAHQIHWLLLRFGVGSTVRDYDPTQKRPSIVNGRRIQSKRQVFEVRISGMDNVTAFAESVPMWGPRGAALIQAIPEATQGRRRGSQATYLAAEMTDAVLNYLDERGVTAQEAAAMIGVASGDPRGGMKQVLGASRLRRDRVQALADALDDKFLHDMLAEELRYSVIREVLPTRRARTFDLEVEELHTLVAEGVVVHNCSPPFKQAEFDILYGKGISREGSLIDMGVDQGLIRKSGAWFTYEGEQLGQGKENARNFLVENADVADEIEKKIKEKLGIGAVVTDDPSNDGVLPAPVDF
The inhibition is the drop in the measured response relative to a control, in per cent. In the case of `O=C(Cc1ccccc1)Nc1cccc(NC(=O)c2ccccc2)c1`, the inhibition was -3.56%.
As to `Cc1ccc(C)c(NC(CC(=O)c2ccccc2)C(=O)OCC(=O)c2cccs2)c1` (configuration not stated), the inhibition was -3.12%.
For the compound `COC(=O)CC1=NN(c2ccccc2)C(=O)C1`, the inhibition is 76.6% (active).
On to `CC/C(=N\NC(=O)c1c(C)nc2ccccn12)c1ccc(Cl)cc1`, for which the inhibition is -3.74%.
On to `O=C(Nc1ccc(Cl)c(Cl)c1)c1ccccc1NC(=O)C1CC=CCC1C(=O)O` (configuration not stated), for which the inhibition is 0.473%.
Take `O=C(c1ccc(Cl)cc1)n1cnc2ccccc21`: the inhibition is 48.8% (active).
The value for `Cc1ccc(CC2CC(=O)N(c3nc(C)cc(C)n3)C2=O)cc1` (configuration not stated) was -1.07%.
Then `COC(=O)c1sc(SC)c(S(=O)(=O)C(C)C)c1N/N=C(\C#N)S(=O)(=O)c1ccccn1`, with 3.07%.
Then `O=C(CN(C(=O)c1csnn1)c1cccc(Cl)c1)NC1CCCC1`, with -3.49%.
In the case of `CCCc1[nH]nc2c1C(c1ccc(OC(=O)c3ccco3)cc1)C(C#N)=C(N)O2` (configuration not stated), the inhibition is 81.6% (active).
The value for `O=C(CCCN=C1NS(=O)(=O)c2ccccc21)OCC(=O)c1ccc(F)c(F)c1` was 0.337%; that for `O=C(CN(C(=O)CNC(=O)c1cccs1)c1cccc(F)c1)NC1CCCCC1` was 2.36%.
For the compound `CC1=NN(c2ccc(Cl)c(C(=O)O)c2)C(=O)/C1=C/c1ccc(-c2ccccc2[N+](=O)[O-])o1`, the inhibition is 7.48%.
The value for `CCC(C)NC(=O)CCCc1ccccc1` (configuration not stated) was -3.16%; that for `Cc1cc(Nc2cccc(C)c2C)n2ncnc2n1` was 0.489%; that for `Cc1cc(C)c(NC(=O)CN2C(=O)NC(Cc3ccccc3)C2=O)c(C)c1` (configuration not stated) was 0.835%.
Take `Cc1ccc(S(=O)(=O)NC2(C(F)(F)F)NC(=O)N(CCc3ccccc3)C2=O)cc1` (configuration not stated): the inhibition is -2.6%.
For the compound `Cc1ccc(CNC(=O)CCN2C(=O)[C@@H]3Cc4ccccc4CN3C2=O)cc1`, the inhibition was 58% (active).
Take `N#Cc1ccc(C2N=C(c3ccccc3)NO2)cc1` (configuration not stated): the inhibition was -0.394%.
For `CN1c2ccc(C=O)c3c(C=O)ccc(c23)N(C)C1(C)C`, the inhibition is 63.9% (active).
Consider `O=C1NC(c2ccc(-c3ccccc3[N+](=O)[O-])o2)C(C(=O)c2ccc(Cl)cc2)C(O)(C(F)(F)F)N1` (configuration not stated), for which the inhibition is 45% (active).
As for `O=C1C(=O)N(CC2COc3ccccc3O2)c2ccccc21` (configuration not stated), the inhibition is 6.05%.
Then `CC(C)C(NC(=O)C1CCC(C(C)(C)C)CC1)C(=O)NCCCN1CCCCC1` (configuration not stated), with 0.406%.
On to `CC(=O)c1ccc(NC(=O)c2ccc3c(Cl)c4c(nc3c2)CCCC4)cc1`, for which the inhibition is -0.115%.
With `O=C(CCN1C(=O)/C(=C/c2cccs2)SC1=S)NNC(=O)c1cccc(O)c1`, the inhibition is -2.74%.
Turning to `CCOc1ccc(C2NC(=S)NC3=C2CCc2ccccc23)cc1` (configuration not stated), the inhibition was 15%.
Then `Cc1ccccc1Nc1c([N+](=O)[O-])ccc2nonc12`, with -1.72%; and `CCN(C(=O)CSc1nnc(-c2ccc(OC(F)F)cc2)n1N)C1CCS(=O)(=O)C1` (configuration not stated), with -2.58%; and `COc1ccc(NC(=O)/C(Cl)=C(/Cl)S(=O)Cc2ccc(C)cc2)cn1` (configuration not stated), with 89% (active).
Turning to `COc1ccc2c(c1O)-c1cccc3c1[C@@H](C2)N(C)CC3`, the inhibition was -6.28%.
Then `CCOc1ccccc1Nc1ccc2nonc2c1[N+](=O)[O-]`, with 2.95%.
On to `O=C(CCNS(=O)(=O)c1cccs1)N1CCN(c2ccc(F)cc2)CC1`, for which the inhibition was -0.494%.
Consider `Cc1cc(Cl)nc(NC(=O)Nc2cccc(Cl)c2)n1`, for which the inhibition is -0.873%.
Turning to `COc1ccccc1N1CCN(S(=O)(=O)c2ccc(Cl)cc2)CC1`, the inhibition was 13.3%.
The value for `Cc1ccc(Nc2cc(C)nc3c(C)ccc([N+](=O)[O-])c23)cc1` was 63.3% (active); that for `CC(=O)Nc1ccc(N2C(=O)CC(Sc3nccc(C)n3)C2=O)cc1` (configuration not stated) was -1.08%.
The value for `CCCC(O)(CCC)C(=O)NN(C(=O)CCl)c1cccc(C)c1` was 18.1%; that for `Cc1ccc(SCC2=NNC(=O)C2)cc1` was 87.8% (active); that for `COc1ccc(N=C(C)c2sc3ccccc3c2O)cc1` was 0.51%.
The value for `COc1ccc(NC(=O)c2cnc(NS(=O)(=O)c3ccccc3)nc2)cc1` was 0.334%; that for `Cc1c(Cl)cccc1NC(=O)CCC(=O)N/N=C/c1ccco1` was -1.26%.
For the compound `CN(C)c1ccc(/C=C2\NC(=S)N(Cc3ccccc3)C2=O)cc1`, the inhibition is -1.92%.
For the compound `CCCc1nc2c([nH]1)C(c1cccnc1)C(C#N)=C(N)O2` (configuration not stated), the inhibition was -1.72%.
The value for `O=[N+]([O-])c1ccc2nc(-c3ccccn3)[nH]c2c1` was 0.606%.
Then `Cc1ccsc1/C=N/Nc1ccc(Cl)nn1`, with 0.218%; and `Cc1nc(CNS(=O)(=O)c2cc([N+](=O)[O-])ccc2C)cs1`, with -3.48%; and `Cc1cccc(C)c1NC(=S)N(Cc1cccnc1)Cc1ccccc1Cl`, with 2.64%.
For the compound `Cc1cc(/C=C2/SC(=O)N(CC(=O)OC(C)C)C2=O)c(C)n1C`, the inhibition was -2.4%.
The value for `CCCc1[nH]nc2c1C(C1CC=CCC1)C(C#N)=C(N)O2` (configuration not stated) was 4.97%; that for `O=C(C1CCN(Cc2ccc(Cl)cc2)CC1)N1CCN(Cc2ccc3c(c2)OCO3)CC1` was -0.0543%.
In the case of `O=C(CCl)N(Cc1cccc([N+](=O)[O-])c1)c1cccc(Cl)c1`, the inhibition is 88.1% (active).
The value for `CCN1CCN(C(c2cccnc2)c2cc(Cl)c3cccnc3c2O)CC1` (configuration not stated) was 70% (active); that for `Cc1ccc(Nc2nc(CSc3nnc(-c4ccncc4)n3-c3ccccc3C)cs2)cc1` was 16.7%.
Consider `COc1cccc(CNC(=O)C2CCCN(c3ncnc4c3nc3n4CCCCC3)C2)c1` (configuration not stated), for which the inhibition was 3.28%.
The value for `COc1ccc(N2CCN(C(C)=C3C(=O)c4ccccc4C3=O)CC2)cc1` was -1.11%; that for `O=S(=O)(c1cnccc1N1CCN(/N=C/c2ccc(Br)cc2)CC1)N1CCCCC1` was -5.35%.
Then `COC(=O)c1sc(-c2ccc(C(C)(C)C)cc2)cc1NC(=O)/C=C/C(=O)O`, with 88.1% (active); and `O=C(C(Cc1ccccc1)n1cccc1)N1CCN(C2CCCCC2)CC1` (configuration not stated), with 1.21%.
Then `COC(=O)C(C)n1cnc2c(nnn2-c2ccc(F)cc2)c1=O` (configuration not stated), with -1.59%.
Regarding `COc1ccccc1CN1CCCC(N2CCN(c3ccc(F)cc3)CC2)C1` (configuration not stated), the inhibition was 1.51%.
The value for `NC(=O)C1CCN(C(=O)c2ccc(-c3ccccc3)cc2)CC1` was -3.02%.
The value for `O=C(Oc1cccc(O)c1)C1CCCCC1` was -20.9%; that for `NC1=NN(c2cccc(C(=O)O)c2)C(=O)C1` was 83.8% (active).
On to `O=C(Oc1ccccc1C(=S)N1CCCCC1)c1cc([N+](=O)[O-])cc([N+](=O)[O-])c1`, for which the inhibition was 28.1%.
As to `Cc1[nH]n(C)c(=O)c1C(=O)c1c(-c2c(Cl)cccc2Cl)noc1C`, the inhibition was 77.1% (active).
For `COc1ccc(N2CCN(C(=O)C3CCN(S(=O)(=O)c4ccc(C)cc4)CC3)CC2)cc1`, the inhibition was -2.81%.
The value for `O=C(N/N=C/c1ccc2c(c1)OCO2)C(=O)N1CCCC1` was -2.18%; that for `Cc1oc2cc(Br)c(O)c(Br)c2c1C(=O)c1ccccc1` was 12.7%; that for `O=C(COc1coc(CN2CCN(c3ccccc3F)CC2)cc1=O)N1CCc2ccccc21` was -2.58%.
As to `CCCOc1ccc(Cl)cc1Nc1nc(NCCO)nc(N2CCCC2)n1`, the inhibition is -0.826%.
For the compound `CCc1c(-c2ccccc2)nc(N)c(C#N)c1-c1cccs1`, the inhibition is 4.71%.
Regarding `O=C(c1cccc(N2CCCC2=O)c1)N1CCOCC1`, the inhibition is 2.18%.
Turning to `CCOC(=O)C(C)n1cnc2c(nnn2-c2ccc(F)cc2)c1=O` (configuration not stated), the inhibition was -0.542%.
As for `CCc1cccc(C)c1NC(=O)COC(=O)CNC(=O)c1cccs1`, the inhibition was -3.74%.
The value for `CCCc1[nH]nc2c1C(c1ccc(OC)c(Cn3nc(C)c(Br)c3C)c1)C(C#N)=C(N)O2` (configuration not stated) was 16.3%; that for `Cc1cc(C)c2c3c(sc2n1)C(c1ccccc1)C(C#N)=C(N)O3` (configuration not stated) was -1.99%; that for `COc1cc(C(=S)N2CCOCC2)cc(OC)c1OC(=O)c1cc([N+](=O)[O-])cc([N+](=O)[O-])c1` was -0.59%.
As to `CCC(=C/c1sc2ccc3ccccc3c2[n+]1C)/C=C1\Sc2ccc3ccccc3c2N1C`, the inhibition is -0.0609%.
Then `COc1ccccc1CC(=O)NCCc1c[nH]c2ccccc12`, with 3.54%; and `CC(=O)C12CC(C)=C(C)CC1CC1C3CCC4=CC(=O)CCC4(C)C3CCC12C` (configuration not stated), with 36% (active).
Then `C[C@]12C=CC(=O)C=C1CC[C@@H]1[C@@H]2C(=O)C[C@@]2(C)[C@H]1CC[C@]2(O)C(=O)CO`, with 1.39%; and `CC(=O)O[C@]1(C(C)=O)CC[C@H]2[C@@H]3C=C(C)C4=CC(=O)CC[C@]4(C)[C@H]3CC[C@@]21C`, with 11%.
`O=C(CCl)Nc1cccc(CP(=O)(c2ccccc2)c2ccccc2)c1`: the inhibition was 35.8% (active).
For the compound `CCOC(=O)c1c(S(=O)(=O)NCC(=O)Nc2ccc(C)cc2)c(C)n(C)c1C`, the inhibition was -0.878%.
The value for `COc1ccc(C(=O)NCCSc2ccccc2C)cc1` was 3.07%.
Consider `Cc1cc(C(=O)N/N=C/c2ccccc2[N+](=O)[O-])c(C)o1`, for which the inhibition is -1.48%.
As to `CCOCC(=O)NCc1ccc2c(c1)cc(C)n2C`, the inhibition was 30.1% (active).
The value for `O=C(CCN1C(=O)[C@@H]2Cc3ccccc3CN2C1=O)NCc1ccccc1` was -0.00645%.
Take `CCc1cccc(NC(=O)CCC(=O)O)c1`: the inhibition is -2.03%.
In the case of `COc1cc(/C(=C/c2ccccc2)c2ccccc2)c2c(c1)oc1ccccc12`, the inhibition is -0.274%.
Then `N#Cc1c(N2CCCCC2)nc(N)c2c(N)nc(SCC(=O)O)cc12`, with 61.1% (active); and `Cc1ccc(C(=O)N/N=C/c2cccc3ccccc23)cn1`, with 0.625%; and `Cc1ccc(Cl)cc1NC(=O)C1CCN(S(C)(=O)=O)CC1`, with 4.05%.
As for `Cc1[nH][nH]c(=O)c1C(c1ccc2c(c1)OCO2)c1c(C)[nH][nH]c1=O`, the inhibition was 97.8% (active).
The value for `Cn1c(SCC(=O)c2ccccc2)ncc(C(=O)Nc2ccc(F)cc2)c1=O` was -0.487%.
For `CCOC(=O)CSc1nc(C)c(Oc2ccc(Cl)cc2Cl)c(=O)[nH]1`, the inhibition is 1.85%.
In the case of `COc1ccc(-n2nnnc2CNC(=O)c2ccc3ccccc3c2)cc1`, the inhibition is -1.28%.
